From PubChem BioAssay (NCI) come the findings set out here.

Compounds without any hit were thinned out: in the full panel of roughly 83,000, 20% have a hit.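 Negative percent growth values reflect cell death: -40 means 40% of the cells present at the start died, and -100 means all died.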 Values without a mark were called inactive. Active and inactive are the calls of the source. Rule for the calls: active = growth percent below 10; inactive = the rest.

Holding throughout (experiment): NCI-60 one-dose screen, 48 h (100 = growth as untreated, 0 = no growth, -100 = all killed)
Common to all, as to conditions: 10 µM unless noted

The subject of test [1] is BT-549 breast.
The test system of test [2] is MDA-MB-435 melanoma.
For test [3], the system named is SW-620 colon.
For test [4], the system named is MCF7 breast.
Test [5] has as its system HCT-116 colon.
Test [6] relates to HCC-2998 colon.
Test [7] deals with KM12 colon.

With `CCc1ccc(Nc2ncnc3c2cnn3-c2cccc(Br)c2)cc1`, the growth was 95.8% in test [1]; 98% in test [2]; 99.6% in test [3]; 102% in test [4]; 96.1% in test [5]; 98.1% in test [6]. In test [7], the growth was 106%.

Take `CC(=O)O[C@H]1[C@H](CC#CC#CC[C@@H]2C[C@]3(C)[C@H]4CC=C5[C@H]6[C@@H](C)[C@H](C)CC[C@]6(C(=O)NCCN(CCN)CCN)CC[C@@]5(C)[C@]4(C)CC[C@H]3C(C)(C)[C@H]2OC(C)=O)C[C@]2(C)[C@H]3CC=C4[C@H]5[C@@H](C)[C@H](C)CC[C@]5(C(=O)NCCN(CCN)CCN)CC[C@@]4(C)[C@]3(C)CC[C@H]2C1(C)C`: the growth in test [1] is 99.9%; in test [2] it was 64.7%; in test [3], 64%; in test [4] it was -0.0516% (active); in test [5], 75.5%; in test [6], 72.3%. The growth in test [7] is 86.1%.

Regarding `COC(=O)C(CCC(=O)CCl)N1C(=O)c2ccccc2C1=O` (stereo not drawn), the growth was 55.7% in test [1]; 35.2% in test [2]; 32.9% in test [3]; 26.2% in test [4]; 25% in test [5]; 89.4% in test [6]. In test [7], the growth was 101%.

`C#CC[C@@H]1C[C@]2(C)[C@H]3CC[C@@H]4[C@H]5C(C(=C)C)CC[C@]5(C(=O)NCCN(CCN)CCN)CC[C@@]4(C)[C@]3(C)CC[C@H]2C(C)(C)[C@H]1OC(C)=O` (stereo partly drawn): the growth in test [1] is 110%; in test [2], 84.8%; in test [3], 15.2%; in test [4] it was -59.9% (active); in test [5] it was 2.57% (active); in test [6], 81.1%. In addition, in test [7], the growth was 60%.

Consider `C#CC[C@@H]1C[C@]2(C)[C@H]3CC=C4[C@H]5CC(C)(C)CC[C@]5(C(=O)NCCCCN)CC[C@@]4(C)[C@]3(C)CC[C@H]2C(C)(C)[C@H]1OC(C)=O`, for which the growth in test [1] was 97.8%; in test [2] it was -34.2% (active); in test [3], -23.9% (active); in test [4] it was 4.27% (active); in test [5], -31% (active); in test [6] it was 1.58% (active). Moreover, in test [7], the growth was 6.43% (active).

For `C=C(CN1CC=CCC1)[C@@H]1CC[C@]2(C(=O)OC)CC[C@]3(C)[C@H](CC[C@@H]4[C@@]5(C)CC[C@H](OC(C)=O)C(C)(C)[C@@H]5CC[C@]43C)[C@@H]12`, the growth in test [1] is 85.6%; in test [2], 90.7%; in test [3] it was 102%; in test [4] it was 88.2%; in test [5], 86.7%; in test [6], 108%. Further, the growth in test [7] is 78.6%.

Take `CCN(CC)Cc1cc(Nc2nc(NC3CCC(N(C)C)CC3)c3ccccc3n2)ccc1OC` (stereo not drawn): the growth is 107% in test [1]; 39.5% in test [2]; 61.4% in test [3]; 40.1% in test [4]; 60.5% in test [5]; 81.3% in test [6]. For the same compound, in test [7], the growth was 61.1%.

Consider `FC1(F)CCN(Cc2c[nH]c3cc(Cl)ccc23)C[C@H]1CCc1ccccc1`, for which the growth in test [1] was 56%; in test [2], 59.3%; in test [3], 38.8%; in test [4] it was 41.2%; in test [5], 22.8%; in test [6] it was 95.3%. In test [7], the growth is 60.8%.

For `O=C(Nc1ccc(Oc2ccc(NC(=O)Nc3ccccc3Cl)cc2)cc1)Nc1ccccc1Cl`, the growth was 48.8% in test [2]; 51.7% in test [3]; 44.1% in test [4]; 29.2% in test [5]; 80.4% in test [6]; 40.8% in test [7].

Consider `CCn1c(CN2CCN(Cc3ccccc3)CC2)nc2cc(NC(=O)c3cccs3)ccc21`, for which the growth is -30.9% (active) in test [1]; -89% (active) in test [2]; -82.8% (active) in test [3]; -88.1% (active) in test [4]; 0.264% (active) in test [5]; -88.9% (active) in test [6]. Further, in test [7], the growth is -93.5% (active).

On to `C=CCn1c(C)nc2cc(Nc3nc(N4CCOCC4)nc4nc[nH]c34)ccc21`, for which the growth was 90.3% in test [1]; 100% in test [2]; 93.1% in test [3]; 86.5% in test [4]; 91.4% in test [5]; 100% in test [6]. Besides, the growth in test [7] is 101%.

`COc1cc(C)cc2oc3oc(=O)c(-c4csc(-c5cc6ccccc6oc5=O)n4)cc3c(=O)c12`: the growth in test [1] was 107%; in test [2], 105%; in test [3], 105%; in test [4], 101%; in test [5] it was 106%; in test [6] it was 106%. In addition, the growth in test [7] is 107%.

In the case of `CC(=O)O[C@H]1[C@H](CC#CC#CC[C@@H]2C[C@]3(C)[C@H]4CC=C5[C@H]6[C@@H](C)[C@H](C)CC[C@]6(C(=O)NCCCCCCCCN)CC[C@@]5(C)[C@]4(C)CC[C@H]3C(C)(C)[C@H]2OC(C)=O)C[C@]2(C)[C@H]3CC=C4[C@H]5[C@@H](C)[C@H](C)CC[C@]5(C(=O)NCCCCCCCCN)CC[C@@]4(C)[C@]3(C)CC[C@H]2C1(C)C`, the growth in test [1] was 112%; in test [2] it was 110%; in test [3], 97.8%; in test [4], 105%; in test [5], 97.7%; in test [6], 100%. In test [7], the growth is 89.2%.

With `C#CC[C@@H]1C[C@]2(C)[C@H]3CC=C4[C@H]5[C@@H](C)[C@H](C)CC[C@]5(C(=O)NCCCCN)CC[C@@]4(C)[C@]3(C)CC[C@H]2C(C)(C)[C@H]1OC(C)=O`, the growth in test [1] was 93.8%; in test [3], 20.1%; in test [4], 12.2%; in test [5], -56.4% (active); in test [6], 30%; in test [7] it was 38.3%.

As for `CN1CCN(Cc2ccc(NC(=O)c3cncc(C#Cc4ncc5ccccn45)c3)cc2C(F)(F)F)CC1`, the growth is 39.3% in test [1]; 28.1% in test [2]; 1.35% (active) in test [3]; -6.36% (active) in test [4]; -51.5% (active) in test [5]; 48.6% in test [6]. Further, the growth in test [7] was 4.65% (active).
